Reference: ChEMBL document CHEMBL3988442, “University of Dundee, Small-Polar-MMV Screening Library” (2021)
Screen size: about 85,000 compounds; about 440 (0.52%) showed an effect of 50% or more. For the sample, strong results were picked, then their nearest neighbours and some compounds at random.

Experiment: In vitro enzyme assay to detect hydrolysis of chlorophenol red-beta-D-[…] directly proportional to the number of Toxoplasma stably expressing beta-galactosidase
Assay type: functional, organism-based, Toxoplasma gondii
Parameters: scale not given: in the data most compounds retested in dose-response had high values

In the case of `CC(C)N(C)S(=O)(=O)NCCCN(C)c1ccccc1`, the “Percent Effect” value (50 µM) is reported as 0.05674%.

In the case of `OC1(CNCCc2csc(-c3ccncc3)n2)CCCNC1` (stereo not given), the “Percent Effect” value (10 µM) is reported as -15.25%.

In the case of `NCc1ccc(N2CCS(=O)(=O)CC2)cc1`, the “Percent Effect” value (50 µM) is reported as 2.889%.

In the case of `CC(=O)Nc1ncc(S(=O)(=O)N2CCCC(C)C2)s1` (stereo not given), the “Percent Effect” value (10 µM) is reported as -8.14%.

For `COc1c(C(=O)N2CCNC(=O)C2)cnc2c1c(C)nn2C`, the “Percent Effect” value (10 µM) was 0.4571%.

With `COCCNc1nc(-c2ccc(O)cc2O)cs1` the “Percent Effect” value (50 µM) was 0.3364%.

In the case of `CC(C)CC(=O)N1CC[C@H]2N(C)CC[C@@]2(C(=O)Nc2cccnc2)CC1.O=C(O)C(F)(F)F.O=C(O)C(F)(F)F`, the “Percent Effect” value (10 µM) is reported as 6.738%.

For `O=C(CN1CCCC(c2ccn[nH]2)C1)Nc1nc2c(s1)CCCC2` (stereo not given), the “Percent Effect” value (10 µM) was 31.73%.

In the case of `CCn1c(Nc2ccccc2OC)nc2c(C)nn(C)c2c1=O`, the “Percent Effect” value (10 µM) is reported as -60.37%.

In the case of `CCn1nc(C)c2nnn(CC(=O)Nc3ccc(C)cc3)c(=O)c21`, the “Percent Effect” value (10 µM) is reported as 5.455%.

For `Cc1cccc(-n2nnnc2C(C)(C)N2CCCC2)c1`, the “Percent Effect” value (50 µM) was -9.882%.

With `O=C(NC1=NCCS1)c1cc2cc(F)ccc2s1` the “Percent Effect” value (50 µM) was -6.521%.

In the case of `OC[C@H]1CCCN1c1nccc(-c2c[nH]nc2C2CCCCC2)n1`, the “Percent Effect” value (10 µM) is reported as 54.25%.

In the case of `CCCc1cc(C(=O)NCCC2=CCCCC2)[nH]n1`, the “Percent Effect” value (10 µM) is reported as 32.61%.

In the case of `Cc1cc(=O)n(CC(=O)Nc2ccc(Cl)cc2)nc1C`, the “Percent Effect” value (10 µM) is reported as 3.812%.

In the case of `COC(C(=O)NC1(C)CCOCC1)c1ccccc1` (stereo not given), the “Percent Effect” value (50 µM) is reported as -2.025%.

With `CC(C)(CO)NCC(O)c1cccc(Cl)c1` (stereo not given) the “Percent Effect” value (50 µM) was 48.83%.

In the case of `O=C(NCC1CCCO1)c1cnn2cccnc12` (stereo not given), the “Percent Effect” value (50 µM) is reported as -4.539%.

In the case of `Cc1cc(C(=O)Nc2ccnc(C)c2Cl)cc(O)n1`, the “Percent Effect” value (50 µM) is reported as 12.01%.

For `C[C@@H]1CN(C(=O)c2csc(CN(C)C)n2)C[C@]1(C)O`, the “Percent Effect” value (50 µM) was 11.61%.

In the case of `CCN(Cc1ccncc1)c1cc(C2CCCNC2)nc(C)n1` (stereo not given), the “Percent Effect” value (10 µM) is reported as 14.41%.

For `COc1ccc(C(=O)Nc2c(C(=O)N(C)C)nn(C)c2C)cc1`, the “Percent Effect” value (10 µM) was 52.86%.

With `CCc1ccccc1OCC(=O)N1CCOCC1c1ncon1` (stereo not given) the “Percent Effect” value (10 µM) was 7.498%.

For `CCOc1cccc(OCCNCCN)c1`, the “Percent Effect” value (50 µM) was 3.655%.

For `CCNc1ncc2c(n1)CN(c1ccc(CC)cc1)C2=O`, the “Percent Effect” value (10 µM) was 62.15%.

For `OC(CNC1CCSCC1)c1cccc(OCc2ccccc2)c1` (stereo not given), the “Percent Effect” value (10 µM) was 40.53%.

In the case of `CN(CC1CCOCC1)C(=O)c1ccc(CN)cc1`, the “Percent Effect” value (50 µM) is reported as 0.3864%.

For `CCNC(=O)c1cc2ccc(OC)cc2[nH]1`, the “Percent Effect” value (50 µM) was -0.6946%.

For `Cn1nc2c(cc1=O)CN(c1ncnc3sccc13)CC2`, the “Percent Effect” value (10 µM) was 80.8%.

With `Cc1ccccc1CC(=O)N(C)C` the “Percent Effect” value (50 µM) was -4.007%.

With `Cc1cnc(C(NC(=O)NCc2nc(C3CC3)no2)C2CC2)s1` (stereo not given) the “Percent Effect” value (10 µM) was 2.41%.

For `CC(=O)c1ccc2c(c1)CCC(=O)N2C`, the “Percent Effect” value (50 µM) was 4.842%.

For `CC(C)N(C)CC(=O)NCCn1cccc1`, the “Percent Effect” value (50 µM) was 7.108%.

With `CCc1nc(NCc2ccccn2)c2c(n1)c(C)nn2C` the “Percent Effect” value (10 µM) was 20.03%.

For `CCn1nc(C)c2nc(C(C)C)nc(NCCCn3cccn3)c21`, the “Percent Effect” value (10 µM) was 57.58%.

In the case of `N#Cc1ccc(N2CCOC2=O)nc1`, the “Percent Effect” value (50 µM) is reported as 0.2325%.

For `CN(CCN)S(=O)(=O)c1cccs1`, the “Percent Effect” value (50 µM) was -2.794%.

For `NC1CCN(C(=O)C2(c3cccc(F)c3)CC2)CC1`, the “Percent Effect” value (50 µM) was 89.65%.

In the case of `CC(=O)NCCCS(=O)(=O)c1ncccc1Cl`, the “Percent Effect” value (50 µM) is reported as 60.86%.

In the case of `CCNCCCNCc1ccc2c(c1)n(C)c(=O)n2C`, the “Percent Effect” value (50 µM) is reported as 0.7261%.

In the case of `CC(C)(C)CCOc1cnccc1CN`, the “Percent Effect” value (50 µM) is reported as 14.78%.

With `NC(=O)c1cc(N2CCCC2)nc2ccccc12` the “Percent Effect” value (50 µM) was 2.977%.

With `CC(C)CNC(=O)CSc1n[nH]c(-c2ccccn2)n1` the “Percent Effect” value (50 µM) was 52.47%.

With `CCOC(=O)C1(Cc2ccccc2-c2ccccc2OC)CCNCC1.Cl` the “Percent Effect” value (10 µM) was 44.64%.

For `COc1ccc(S(=O)(=O)Nc2cnc(N(C)C)nc2)cc1`, the “Percent Effect” value (10 µM) was -8.947%.

With `O=C(Nc1ccc(-n2nccn2)cc1)N1CCC(O)C1` (stereo not given) the “Percent Effect” value (50 µM) was -2.451%.

In the case of `Cc1ccc(CNC(=O)c2cc(NC(=O)C3CC3)n(C)n2)o1`, the “Percent Effect” value (10 µM) is reported as 2.088%.

In the case of `O=C(COc1cccc(Cl)c1)N1CCOCC1c1ncon1` (stereo not given), the “Percent Effect” value (10 µM) is reported as 37.28%.

With `Cc1cc(C(=O)Nc2cnn(CC(F)(F)F)c2)nc(N2CCOCC2)n1` the “Percent Effect” value (10 µM) was 69.43%.

In the case of `Cn1ccc2ccc(NS(=O)(=O)C3CC3)cc2c1=O`, the “Percent Effect” value (50 µM) is reported as 65.83%.

In the case of `COc1cc(OC)cc(N2CC(N)CC2=O)c1` (stereo not given), the “Percent Effect” value (50 µM) is reported as 17.36%.

In the case of `Cn1cnc2c1CCN(Cc1cccc(C(N)=O)c1)C2`, the “Percent Effect” value (10 µM) is reported as 1.729%.

With `O=C(OCCOc1cccnc1)C1CC1` the “Percent Effect” value (50 µM) was 43.8%.

With `CC(C)(C)OC(=O)N1CCC(n2cc(N)cn2)CC1` the “Percent Effect” value (50 µM) was -15.49%.

With `CCCc1nc(N2CCCC(C)C2)c2c(n1)c(C)nn2CC` (stereo not given) the “Percent Effect” value (10 µM) was 19%.

For `CC(C)NC(=O)C(C)n1cncn1` (stereo not given), the “Percent Effect” value (50 µM) was 7.173%.

With `C[C@@H]1CNC[C@H]1c1nc(-c2ccncc2)no1` the “Percent Effect” value (50 µM) was 1.432%.

For `CCOCCN1CCN(CC(C)O)CC1` (stereo not given), the “Percent Effect” value (50 µM) was -13.93%.

In the case of `CC(C)OCCN1CCN(C(=O)c2cc[nH]n2)CC1`, the “Percent Effect” value (50 µM) is reported as -2.714%.

For `Fc1ccc(NCC2CCC3(CC2)OCCO3)nc1`, the “Percent Effect” value (50 µM) was 8.487%.

For `Cc1n[nH]c(SCCNC(=O)CC2C=CS(=O)(=O)C2)n1` (stereo not given), the “Percent Effect” value (50 µM) was 9.381%.

With `CCCn1nc(C)cc1NC(=O)N1CCCC(C#N)C1` (stereo not given) the “Percent Effect” value (50 µM) was -0.4936%.

With `Cc1ccc(C2COCCN2)o1` (stereo not given) the “Percent Effect” value (50 µM) was 3.644%.

In the case of `CN(C)S(=O)(=O)N(CCCO)c1ccccc1Br`, the “Percent Effect” value (50 µM) is reported as -12.8%.

For `CC(C)c1cc(=O)[nH]c(C(C)(C)N)n1.Cl`, the “Percent Effect” value (10 µM) was 21.75%.

For `CC(CCc1ccccc1)NC(=O)CNCCCN(C)C.O=C(O)C(=O)O` (stereo not given), the “Percent Effect” value (10 µM) was -5.52%.

In the case of `CSc1ccccc1NCC(=O)NC1CC1`, the “Percent Effect” value (50 µM) is reported as 51.75%.

With `Cc1cc(CN2CCOC(Cn3nc(C)cc3C)C2)on1` (stereo not given) the “Percent Effect” value (10 µM) was -42.92%.

With `O=C(CN1CCCCC1)N1CCCCC1` the “Percent Effect” value (50 µM) was 1.789%.

With `NC1CCCN(Cc2ccccc2)C1=O` (stereo not given) the “Percent Effect” value (50 µM) was 3.99%.

With `Cc1nc([C@H]2CCCN2)cs1` the “Percent Effect” value (50 µM) was 52.58%.

For `CC(C)C(O)CCNS(=O)(=O)c1ccccc1` (stereo not given), the “Percent Effect” value (50 µM) was 62.33%.

In the case of `CC(C)Sc1ccccc1NS(=O)(=O)N(C)C`, the “Percent Effect” value (50 µM) is reported as 99.92%.

With `COc1ccc(CCC(=O)NCCNC(C)=O)cc1` the “Percent Effect” value (50 µM) was 21.36%.

In the case of `O=C(c1ccccc1-n1cccn1)N1CCSCC1`, the “Percent Effect” value (50 µM) is reported as 5.631%.

In the case of `CCOc1c(OC)cc(CN)cc1OC`, the “Percent Effect” value (50 µM) is reported as -2.331%.

In the case of `O=C(c1ccc(O)nc1)N1CCCCCCC1`, the “Percent Effect” value (50 µM) is reported as -10.69%.

With `CCS(=O)(=O)Nc1ccccc1F` the “Percent Effect” value (50 µM) was 6.561%.

For `NC(=O)CCSc1nnc(N2CCCC2)n1C1CC1`, the “Percent Effect” value (50 µM) was 10.69%.

In the case of `c1ccc(-c2nn3c(CN4CCOCC4)nnc3s2)nc1`, the “Percent Effect” value (10 µM) is reported as 71.31%.
